PubChem BioAssay (Tox21)
Unmarked numbers belong to inactive results. Results filed as inconclusive are left out. A call without a number means that no potency is given here. The source made the active and inactive calls. Unless noted, the call rests on the fitted dose curve; in most records, active means well fitted curve in the direction sought with a large enough effect in the repeat runs; inconclusive means weak or mixed curves; inactive means no such curve, though single readings can be large; an effect the other way counts as inactive or inconclusive.

What was measured:
[1] = qHTS assay to identify small molecule agonists of the constitutive androstane receptor (CAR) signaling pathway - cell viability counter screen (AID 1224836); further: nearly all actives have a fitted effect of over 45% in size
Outline: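 Cell viability multiplexed with the CAR agonist screen: CellTiter-Fluor fluorescence after 23 hr at 37 C. HepG2-CYP2B6-hCAR cells got compounds at 15 concentrations with PK11195 at 0.75 uM final.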

[2] = qHTS assay to identify small molecule antagonists of the constitutive androstane receptor (CAR) signaling pathway - cell viability counter screen (AID 1224837); further: nearly all actives have a fitted effect of over 45% in size
Outline: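 Cells are seeded, rested 4 hr at 37 C/5% CO2, dosed with compound (15-point series) and 50 nM CITCO, incubated a further 23 hr, and then CellTiter-Fluor reagent is added before fluorescence is read. The line is HepG2 with stable hCAR and CYP2B6-2.2kb.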

[3] = qHTS assay to identify small molecule antagonists of the estrogen related receptor signaling pathway with the pleiotropic PPARgamma coactivator (PGC) from Tox21 10K library - cell viability counter screen (AID 1224840; active means well fitted cell-killing curve with a large enough effect in the repeat runs, not every such curve was filed as active; further: nearly all actives have a fitted effect of over 40% in size)
Outline: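 Cell viability is measured by CellTiter-Fluor fluorescence in PGC/ERR cells that receive compounds after a 6-hour attachment period and are then incubated 17.5 hours at 37 C.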

[4] = target: Thyrotropin receptor (Homo sapiens) (UniProt P16473); test: qHTS assay to identify small molecule agonists of the thyroid stimulating hormone receptor (TSHR) signaling pathway (AID 1224843; calls by dose curve; further: nearly all actives have a fitted effect of over 45% in size)
Chain of Thyrotropin receptor (Homo sapiens) (P16473 whole entry, looked up): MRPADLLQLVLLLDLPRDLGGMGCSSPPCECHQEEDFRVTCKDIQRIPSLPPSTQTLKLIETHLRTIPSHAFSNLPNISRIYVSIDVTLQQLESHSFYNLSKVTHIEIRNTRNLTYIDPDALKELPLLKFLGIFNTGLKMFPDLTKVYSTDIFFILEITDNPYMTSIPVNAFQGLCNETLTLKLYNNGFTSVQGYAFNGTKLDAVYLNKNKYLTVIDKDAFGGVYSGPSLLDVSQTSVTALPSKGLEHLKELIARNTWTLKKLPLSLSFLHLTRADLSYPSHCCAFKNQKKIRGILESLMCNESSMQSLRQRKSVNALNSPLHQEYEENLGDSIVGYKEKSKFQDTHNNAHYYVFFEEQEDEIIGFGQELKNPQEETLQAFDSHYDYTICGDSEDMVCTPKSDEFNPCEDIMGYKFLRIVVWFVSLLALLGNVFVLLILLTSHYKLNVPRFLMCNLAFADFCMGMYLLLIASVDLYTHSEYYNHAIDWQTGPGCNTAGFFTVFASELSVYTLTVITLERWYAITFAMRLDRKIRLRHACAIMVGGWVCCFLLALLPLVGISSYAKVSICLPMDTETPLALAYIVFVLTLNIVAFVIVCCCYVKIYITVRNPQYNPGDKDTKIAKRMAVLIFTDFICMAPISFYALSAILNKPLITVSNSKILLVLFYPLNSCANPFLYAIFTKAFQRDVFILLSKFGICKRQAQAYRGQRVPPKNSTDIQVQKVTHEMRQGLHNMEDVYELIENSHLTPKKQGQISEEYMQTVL
Outline: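 HEK293/TSHR, 800 cells/well; cpd 30 min RT; add cAMP-d2 + anti-cAMP-cryptate, 1 h RT; fluorescence read on plate reader. 15-pt titration, n=3.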

[5] = qHTS assay to identify small molecule agonists of the hypoxia (HIF-1) signaling pathway - cell viability counter screen (AID 1224844; calls by dose curve; further: nearly all actives have a fitted effect of over 50% in size)
Outline: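 Viability counter screen: HRE-bla ME-180 cells plated 5 hrs before compound addition, treated 17 hrs at 37C and 5% CO2, then CellTiter-Glo added after the FRET reporter read; luminescence after 30 min.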

[6] = qHTS assay to identify small molecule agonists of H2AX (AID 1224845; active means well fitted activation curve with a large enough effect in the signal ratio in the repeat runs, not every such curve was filed as active; the % refers to the signal ratio)
Outline: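 Wild-type CHO-K1 cells, plated overnight, exposed 3hr at 37C to 15 concentrations (0.76% DMSO final). Lysed, then HTRF anti-pH2AX (S139) cryptate and anti-H2AX-d2 antibodies, 24 hr room temperature; 665/620 nm emission read.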

[7] = qHTS assay to identify small molecule agonists of the hypoxia (HIF-1) signaling pathway (AID 1224846; active means well fitted activation curve with a large enough effect in the signal ratio in the repeat runs, not every such curve was filed as active; the % refers to the signal ratio)
Outline: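 Agonist mode reporter screen. ME-180 cells stably expressing bla under HRE control received test compounds in DMSO for 17 hrs (37C, 5% CO2), and beta-lactamase activity was then detected with the CCF4-AM FRET substrate.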

[8] = qHTS assay to identify small molecule agonists of H2AX - cell viability counter screen (AID 1224847; calls by dose curve; further: top concentration of the series differs between compounds; nearly all actives have a fitted effect of over 30% in size)
Outline: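 Counter-screen for viability: CellTiter-Glo ATP luminescence read after 3 h compound treatment (15-point titration, 0.76% DMSO final) of CHO-K1 cells at 37C, with 30 min room-temperature reagent incubation.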

[9] = qHTS assay to identify small molecule antagonists of the estrogen related receptor (ERR) signaling pathway from Tox21 library (AID 1224848); further: nearly all actives have a fitted effect of over 50% in size
Outline: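 Compounds dissolved in DMSO are pin-transferred onto ERR reporter cells (2,000 per well) that have settled for 6 h at 37 C. Plates then incubate 18 h at 37 C before ONE-Glo luciferase reagent and a luminescence read 30 min later.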

[10] = qHTS assay to identify small molecule agonists of the estrogen related receptor (ERR) signaling pathway from Tox21 library (AID 1224849; calls by dose curve; further: nearly all actives have a fitted effect of over 15% in size); settings: ERR reporter cell line, ONE-Glo luciferase, 18 h
Outline: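 Quantitative HTS in agonist format: NTP ERR cell line, compounds transferred in DMSO after 6 h plating, 18 h incubation at 37 C, ONE-Glo luminescence endpoint.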

[11] = qHTS RealTime-Glo MT Cell Viability Assay in HepG2 cells - 24 hour (AID 1224867); further: nearly all actives have a fitted effect of over 50% in size
Outline: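 Luminescence read-out: viable HepG2 cells reduce a prosubstrate to a NanoLuc substrate, giving a signal proportional to live cell number. Reads taken at 0, 8, 16, 24, 32 and 40 h of compound exposure at 37 C.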

[12] = qHTS RealTime-Glo MT Cell Viability Assay in HEK293 cells - 32 hour (AID 1224868); further: top concentration of the series differs between compounds; nearly all actives have a fitted effect of over 50% in size
Outline: (§1)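 Nonlytic real-time viability readout: viable cells convert prosubstrate to NanoLuc substrate, giving luminescence proportional to live cell number. HEK293, 600 cells/well, compound added after 5 h, continuous culture at 37 C.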

[13] = A CellTox Green Cytotoxicity Assay to monitor cytotoxicity in HEK293 cells - 0 hour (AID 1224869); further: nearly all actives have a fitted effect of over 50% in size
Outline: (§2)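 Dead-cell fluorescence measured kinetically: asymmetric cyanine dye, HEK293, 600 cells/well, 5 h settle, 23 nL cpd/DMSO, 37 C, reads 0–40 h every 8 h.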

[14] = qHTS RealTime-Glo MT Cell Viability Assay in HepG2 cells - 40 hour (AID 1224870); further: nearly all actives have a fitted effect of over 50% in size
Outline: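 HepG2 cells (600/well) mixed with RealTime-Glo MT reagent, settled 5 h at 37 C/5% CO2 before compound addition. Nonlytic NanoLuc luminescence from viable-cell prosubstrate reduction read repeatedly during 40 h treatment at 37 C.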

[15] = A CellTox Green Cytotoxicity Assay to monitor cytotoxicity in HEK293 cells - 40 hour (AID 1224871); further: nearly all actives have a fitted effect of over 45% in size
Outline: as §2

[16] = qHTS RealTime-Glo MT Cell Viability Assay in HEK293 cells - 16 hour (AID 1224872)
Outline: as §1

[17] = target: Nuclear receptor subfamily 1 group I member 3 (Homo sapiens) (UniProt Q14994); test: qHTS assay to identify small molecule antagonists of the constitutive androstane receptor (CAR) signaling pathway (AID 1224838);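 further: HepG2 cells stably expressing hCAR with CYP2B6 luciferase reporter stimulated by CITCO; nearly all actives have a fitted effect of over 40% in size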
Chain of Nuclear receptor subfamily 1 group I member 3 (Homo sapiens) (Q14994 whole entry, looked up): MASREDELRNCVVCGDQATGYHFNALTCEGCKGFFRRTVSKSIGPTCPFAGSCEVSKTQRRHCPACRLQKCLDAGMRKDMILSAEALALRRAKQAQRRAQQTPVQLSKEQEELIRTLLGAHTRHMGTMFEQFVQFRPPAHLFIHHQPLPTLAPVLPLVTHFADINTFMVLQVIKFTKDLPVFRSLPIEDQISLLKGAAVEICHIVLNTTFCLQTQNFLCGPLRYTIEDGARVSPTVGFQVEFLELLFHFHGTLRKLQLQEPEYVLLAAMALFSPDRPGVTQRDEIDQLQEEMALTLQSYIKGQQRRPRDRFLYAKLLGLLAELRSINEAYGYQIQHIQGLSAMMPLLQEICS
Outline: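 Luminescence from a CYP2B6-2.2kb promoter reporter in hCAR-expressing HepG2 cells reflects CAR signaling. Cells received compounds at 15 concentrations and 50 nM CITCO (final), then incubated 24 h at 37 C/5% CO2.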

[18] = qHTS assay to identify small molecule antagonists of the estrogen related receptor signaling pathway with the pleiotropic PPARgamma coactivator (PGC) from Tox21 10K library (AID 1224841; call rule not given here)
Outline: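 Cells stably carrying the PGC/ERR reporter, seeded at 2,000 per well, received pin-transferred compounds 6 h post-plating. Exposure lasted 18 h at 37 C. Signal: One-Glo luminescence.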

[19] = qHTS assay to identify small molecule agonists of the estrogen related receptor signaling pathway with the pleiotropic PPARgamma coactivator (PGC) from Tox21 10K library (AID 1224842); further: nearly all actives have a fitted effect of over 15% in size
Outline: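 PGC/ERR reporter cell line, 2,000 cells per well, incubated 6 h at 37 C before 23 nL compound in DMSO was added. After 18 h at 37 C, One-Glo luminescence read following 30 min at room temperature.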

Row | SMILES | Potency [1] | Potency [2] | Potency [3] | Potency [4] | Potency [5] | Potency [6] | Potency [7] | Potency [8] | Potency [9] | activity change, positive = activation ([10]; at 92.4 µM (top of the series)) | Potency [11] | Potency [12] | Potency [13] | Potency [14] | Potency [15] | Potency [16] | Potency [17] | Potency [18] | activity change, positive = activation ([10]; at 42.5 µM (top of the series)) [%] | Potency [19]
1 | Nc1nc(-c2ccccc2)cs1 | inactive | inactive | inactive | inactive | inactive | inactive | inactive | inactive | inactive | 41.7% (active) | inactive | inactive | inactive | inactive | inactive | inactive | – | – | – | –
2 | CN1CCN2c3ccccc3Cc3ccccc3C2C1 (stereo not drawn) | inactive | inactive | inactive | inactive | – | inactive | – | inactive | inactive | – | inactive | inactive | inactive | inactive | inactive | inactive | inactive | inactive | -10.4 | –
3 | CCOc1ccc2ccccc2c1C(=O)N[C@@H]1C(=O)N2[C@@H]1SC(C)(C)[C@@H]2C(=O)O | inactive | inactive | inactive | inactive | inactive | inactive | inactive | inactive | inactive | – | inactive | inactive | inactive | – | inactive | – | – | inactive | -0.57 | inactive
